In the library only some 2.4% were active in any assay of this set; here they are far more common.
TLR9-MyD88 inh – TLR9-MyD88 interaction inhibition. inhibition, % at 4.98 µM. Q9NR96+Q99836. actives 0.21% (n = 340,000). CHO BLA complementation TLR9-MyD88, CCF4 FRET ratio;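 active = inhibition above the mean over all tested compounds plus 3 SD, cut at about 21% in these data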;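 also: 0% = DMSO only wells and 100% = clavulanate BLA inhibitor control wells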
Target sequence (Q99836 whole entry, looked up): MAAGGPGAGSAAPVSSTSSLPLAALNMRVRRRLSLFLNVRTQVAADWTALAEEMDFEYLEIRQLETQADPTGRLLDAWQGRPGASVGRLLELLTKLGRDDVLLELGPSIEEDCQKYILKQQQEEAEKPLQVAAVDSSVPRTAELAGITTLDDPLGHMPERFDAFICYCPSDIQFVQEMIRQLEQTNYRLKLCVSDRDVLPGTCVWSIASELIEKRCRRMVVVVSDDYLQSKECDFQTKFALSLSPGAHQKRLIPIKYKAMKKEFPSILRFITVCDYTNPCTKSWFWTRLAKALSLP
Target sequence (Q9NR96 whole entry, looked up): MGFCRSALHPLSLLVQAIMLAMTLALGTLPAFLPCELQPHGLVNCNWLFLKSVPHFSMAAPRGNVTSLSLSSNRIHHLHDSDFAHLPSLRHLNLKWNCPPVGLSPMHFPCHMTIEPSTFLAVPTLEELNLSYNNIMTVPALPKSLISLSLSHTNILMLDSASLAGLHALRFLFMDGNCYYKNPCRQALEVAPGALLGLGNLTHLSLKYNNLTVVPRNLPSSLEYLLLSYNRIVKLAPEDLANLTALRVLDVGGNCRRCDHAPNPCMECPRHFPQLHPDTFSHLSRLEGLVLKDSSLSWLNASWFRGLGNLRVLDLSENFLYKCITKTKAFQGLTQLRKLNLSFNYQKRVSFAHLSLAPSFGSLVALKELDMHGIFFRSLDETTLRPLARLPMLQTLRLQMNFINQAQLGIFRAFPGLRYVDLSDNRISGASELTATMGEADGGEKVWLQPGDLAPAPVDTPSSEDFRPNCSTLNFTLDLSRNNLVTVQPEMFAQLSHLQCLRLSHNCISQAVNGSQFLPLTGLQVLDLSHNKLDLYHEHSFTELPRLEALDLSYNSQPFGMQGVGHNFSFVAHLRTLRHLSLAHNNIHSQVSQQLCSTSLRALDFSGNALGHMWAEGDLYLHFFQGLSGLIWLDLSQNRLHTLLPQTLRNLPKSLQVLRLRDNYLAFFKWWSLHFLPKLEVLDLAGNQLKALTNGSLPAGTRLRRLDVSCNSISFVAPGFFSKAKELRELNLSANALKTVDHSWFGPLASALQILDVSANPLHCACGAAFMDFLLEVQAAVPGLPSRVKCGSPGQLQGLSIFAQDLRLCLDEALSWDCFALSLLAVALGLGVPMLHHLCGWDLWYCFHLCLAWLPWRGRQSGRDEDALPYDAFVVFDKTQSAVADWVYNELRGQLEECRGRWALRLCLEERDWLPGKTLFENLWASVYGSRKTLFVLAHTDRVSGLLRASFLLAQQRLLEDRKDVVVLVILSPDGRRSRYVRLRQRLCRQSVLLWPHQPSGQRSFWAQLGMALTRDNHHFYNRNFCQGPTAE
TLR4-MyD88 BLA – blocks binding of human TLR4 to MyD88; O00206+Q99836; HeLa CL3-4 TLR4/MyD88 BLA complementation, FRET ratio; inhibition, % at 8.4 µM; actives 0.18% (n = 200,000); in the data active = inhibition above about 25%;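 also: 0% = vehicle and 100% = reference inhibitor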
HTR2A ag – mouse HTR2A agonism via beta-arrestin recruitment. CHO-K1 mHTR2A beta-arrestin complementation, luminescence; percent of 30 µM serotonin response. activation, % at 7.6 µM. AID 624169. actives 0.66% (n = 360,000). P35363;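 active = activation above a run cutoff, the mean activation of all tested compounds plus 3 SD, cut at about 14% in these data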;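 also: 0% = plate median of compound wells and 100% = 30 µM serotonin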
NOD2 RIPK2 PPI – inhibitors of human NOD2-RIPK2 interaction; O43353; actives 0.38% (n = 360,000); inhibition, % at 4.98 µM; CHO BLA complementation NOD2-RIPK2, CCF4 ratio; in the data active = inhibition above about 21%;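 also: 0% = vehicle only and 100% = reference blocker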
ABHD5 PLIN5 PPI – inhibitors of human ABHD5-perilipin-5 interaction; Split G. princeps luciferase complementation, luminescence, 4 h; inhibition, % at 4 µM; actives 0.78% (n = 360,000); AID 602281;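 active = inhibition above the mean inhibition across every tested compound plus 3 SD, cut at about 22% in these data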;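 also: 0% = DMSO only wells and the 100% control is not disclosed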
CRFBP-R2 block – blocks CRF-induced signaling of the CRF-BP/CRF-R2 complex | inhibition, % at 11.8 µM | actives 0.59% (n = 350,000) | HEK293 CRF-R2/CRF-BP, CRF-induced calcium fluorescence;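 active = inhibition of the ligand-induced calcium signal above about 50% at the single tested concentration, limit read from the data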
Numbers without * were called inactive; . = no result shown.

SMILES | TLR9-MyD88 inh | TLR4-MyD88 BLA | HTR2A ag | NOD2 RIPK2 PPI | ABHD5 PLIN5 PPI | CRFBP-R2 block
C=C1C(=O)C=C2CN(C(=O)c3ccccc3)[C@@](Cc3ccc(F)cc3)(C(=O)OC)[C@@H]12 | 9 | -8 | -4 | 48* | 75* | -81
O=C(c1ccccc1)N1C(=O)C(c2ccccc2)Oc2ccccc21 (stereo not drawn) | -6 | . | -6 | -9 | 5 | -1
O=C(COC(=O)c1cnc(Cl)c(Cl)c1)NCCC1=CCCCC1 | -8 | -3 | 1 | -15 | 0 | 86*
CCN1C(=O)CC2CCCC1C2 (stereo not drawn) | -4 | . | -2 | -2 | 2 | 75*
CC(=O)NC1(C)CCC2CC1C(C)=NC2(C)C (stereo not drawn) | . | . | 13 | -3 | 8 | .
Cc1ccccc1OCC(=O)OCC(=O)c1c[nH]c2ccccc12 | 2 | . | 1 | -5 | 4 | 87*
Cc1noc(C)c1COC(=O)c1cc(C)n(-c2ccccc2)c1C | 4 | 4 | -3 | -2 | -6 | 50*
Cc1cc2nc(-c3ccc(F)cc3)c(CC(C)(C)C)n2c(C)c1Br | . | . | -3 | -15 | -9 | .
CC1CCN(c2nc(-c3ccco3)c3c(c2C#N)CC(C)(C)OC3)CC1 | 0 | -1 | -1 | 2 | 23* | -10
CCOC(=O)[C@]12CCCC=C1N(CCc1ccc(OC)c(OC)c1)C(=O)[C@H](CC(=O)N1CCSCC1)C2 | . | . | 0 | -6 | 8 | .
COc1ccc(C(O)c2nc(-c3ccncc3)cs2)cc1 (stereo not drawn) | . | . | 11 | -6 | 0 | .
O=C(/C=C/c1ccc(N2CCCCC2)c([N+](=O)[O-])c1)c1ccc(O)cc1 | 7 | 8 | -6 | -1 | 22* | -43
CCN(CC)S(=O)(=O)c1cc(OC)c(C)cc1C | 13 | 4 | -3 | 5 | 2 | 69*
CC(=O)Nc1cncc(-c2cnn(CC(C)C)c2)n1 | . | . | 6 | -13 | 8 | .
Cc1ccc(S(=O)(=O)n2nc(OC(=O)c3ccco3)cc2N)cc1 | 0 | 1 | 5 | 1 | 1 | 60*
COc1ccccc1NS(=O)(=O)c1cc(C(=O)N2CCCC2)ccc1F | -7 | . | 0 | 0 | 10 | 79*
Cn1c(N)c(C(C[N+](=O)[O-])c2ccccc2Cl)c(=O)n(C)c1=O (stereo not drawn) | -7 | . | 3 | -4 | 13 | 6
Cc1cc(=O)n2nc(N3CCCC(C(=O)Nc4cccc(C)c4C)C3)sc2n1 (stereo not drawn) | . | . | -1 | 9 | 1 | .
COc1ccc(-n2cc(C(=O)O)c3ccccc3c2=O)cc1 | 15 | -4 | -3 | 1 | 2 | 3
COc1ccc(CCn2c(=O)c3cccnc3n(Cc3cccc([N+](=O)[O-])c3)c2=O)cc1OC | -7 | -17 | 4 | -8 | -1 | 52*
Cn1c(N)c(C(=O)COC(=O)CNS(=O)(=O)c2ccc(Cl)c(Cl)c2)c(=O)n(C)c1=O | 11 | -8 | 0 | -3 | 0 | 65*
Cc1cccc(N2C(=O)c3cccc4c(N5CCCCC5)c([N+](=O)[O-])cc(c34)C2=O)c1C | 2 | 6 | 4 | -4 | 2 | 47
COc1ccc(Nc2nc(N)nc(CN3CCc4ccccc4C3)n2)cc1 | -8 | 9 | -6 | -8 | 6 | -10
COc1ccc(Cl)cc1NC(=O)c1cccc([N+](=O)[O-])c1O | 2 | . | -5 | -2 | 7 | 83*
Cc1cc(N2CCN(C)CC2)nc2ccc(NC(=S)N3CCN(c4cccc(Cl)c4)CC3)cc12 | -5 | -18 | -4 | -8 | 10 | 13
CCc1cc2cc(C)cc(C)c2nc1SCC(=O)N1CCN(C(=O)c2ccco2)CC1 | 9 | 9 | -1 | -6 | 7 | 52*
Cc1c(C(=O)NCc2cccnc2)oc2ccccc12 | -1 | -2 | -1 | -11 | 2 | 62*

High-throughput results from PubChem.
